Screens from PubChem BioAssay.
In the library only some 6.2% were active in any assay of this set; here they are far more common.
Lassa entry inh – Lassa virus entry inhibition; AID 540256; 1.2% of 300,000 active; Lassa virus pseudotype entry inhibition, cell reporter; Potency, µM (titrated, usually from 37.9 µM), inactives show at the highest dose activity change, negative = inhibition, hits mostly inhibitors; calls by dose curve; tested in HEK293 cells; note: potency is the fitted concentration of half-maximal effect; nearly all actives have a fitted effect of over 50% in size
Marburg entry inh – inhibitors of Marburg virus binding or cell entry. Marburg virus pseudotyped entry inhibition, cell reporter. Potency, µM (series often up to 37.8 µM), for the others: at the top dose activity change, negative = inhibition, most hits filed as inhibitors. 1.8% of 300,000 active. AID 540276; calls by dose curve; tested in HEK293 cells; note: potency is the fitted concentration of half-maximal effect
HCMV inh – human cytomegalovirus inhibition; HFF cells, HCMV-luciferase reporter, 72 h; hits give low values; activity change, negative = inhibition, % at 57.5 µM; 4.5% of 410,000 active; in the data active = activity change below about -60%; inconclusive = no clear call, values can overlap the other calls; inactive = above about -39%
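Human foreskin fibroblasts infected with luciferase-reporter HCMV at MOI 1 PFU/cell, compounds at two doses. Luciferase measured 72 h post infection; normalized to buffer-only basal and Salinomycin (10uM) controls.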
FMDV inh – antivirals against foot and mouth disease virus; AID 1159524; Potency, µM (top dose mostly 57.9 µM), for the others: at the highest dose activity change, negative = inhibition, usual class: inhibitors; FMDV antiviral cell-based qHTS; 1.2% of 410,000 active; calls by dose curve; tested in HEK293T cells; note: read-out not given here; potency is the fitted concentration of half-maximal effect; nearly all actives have a fitted effect of over 45% in size
Starred values were filed as active, the others as inactive; ? = inconclusive; . = no result given; [ ] = another dose, or the depositor's remark. % is set by controls: 0 for no effect and ±100 for the full control effect.

SMILES | Lassa entry inh | Marburg entry inh | HCMV inh | FMDV inh
CCn1c(NCc2c[nH]c3ccccc23)nc2ccccc21 | -9.0% | 11.2µM* | 44.3 | 25.5%
Cc1cc2ccccn2c1C(=O)c1ccc(C#N)cc1 | ? | -6.6%[46.1 µM] | -80.5* | ?
CC(C)N(Cc1ccccc1)S(=O)(=O)c1ccc(-c2cc(C(F)(F)F)on2)s1 | -16.2%[46.1 µM] | . | -8.5 | -26.5%
COc1ccccc1N1C(=O)c2cccnc2C1=O | . | . | 16.6 | -1.2%
COc1cc(C2c3cc4c(cc3C(OC(C)=O)[C@H]3COC(=O)C23)OCO4)cc(OC)c1OC (stereo partly specified) | . | . | . | -15.8%
Cc1cccc(C)c1NC(=O)C(c1ccccc1)N1CCN(c2ccc(C(F)(F)F)cn2)CC1 (stereo unspecified) | . | . | -8.5 | -16.3%
COC(=O)C1=C(C(=O)OC)[C@@H]2N(CC=C(C)C)c3ccccc3[C@@]23CCC(=O)N(Cc2cccc(C(F)(F)F)c2)C3=N1 | ? | -27.9%[14.2 µM] | . | .
C=C1C[C@@]23CC[C@H]4[C@@](C)(CCC[C@@]4(C)C(=O)OC4OC(CO)C(O)C(O)C4O)[C@@H]2CC[C@]1(OC1OC(CO)C(O)C(O)C1OC1OC(CO)C(O)C(O)C1O)C3 (stereo partly specified) | 25.2% | 1.5% | . | .
CCOC(=O)C1=C[C@@H](C(C)(C)C)N(S(=O)(=O)c2ccc(C)cc2)[C@H]1c1ccc(OC)cc1 | . | . | -64.1* | -16.0%
Clc1ccc(-c2cc(-c3nnc4n3CCCCC4)c3ccccc3n2)cc1 | 6.1% | -6.8% | -72.4* | ?
CN(C)c1ccc(/C=N/Nc2cccc(C(=O)O)c2)cc1 | . | . | 64.8 | 3.98µM*
Cc1cc2ccccn2c1C(=O)c1ccc(NN)c([N+](=O)[O-])c1 | ? | 8.91µM* | ? | 3.6%
CCCCC1OC23CCCCC2C(C#N)(C#N)C1(C#N)C(=N)O3 (stereo unspecified) | 13.2% | -4.4% | -13.8 | 0.0%
COc1cccc(-n2ccnc2SCC(=O)Nc2c(C)cc(C)cc2C)c1 | -22.8%[46.1 µM] | . | -102.0* | -4.6%
NC(=O)CC[C@H](NC(=O)c1ccc(F)cc1)C(=O)N1CCN(Cc2ccc3c(c2)OCO3)CC1 | -11.7% | 8.8% | -70.4* | -19.0%
COc1ccc(NC(=O)CN(C)S(=O)(=O)c2cccc3cccnc23)cc1 | . | . | -65.7* | -13.3%
Cc1ccc(CSc2nc3ccc(NC(=O)CC(C)C)cc3s2)cc1 | -10.7%[46.1 µM] | -18.4%[46.1 µM] | -6.7 | 3.3%
O=C(Nc1ccc2c(c1)CCCN2C(=O)c1cccs1)c1c(F)cccc1F | ? | . | -74.6* | ?
COc1ccc(NC(=O)CSc2nccn2-c2ccccc2)cc1 | -0.7% | 25.6%[46.1 µM] | 6.3 | -2.1%
O=C(NCCNC[C@@H](O)COc1ccc(O)cc1)N1CCOCC1 | . | . | . | -1.9%
CCOC(=O)N1CCN(C(=O)c2ccc3nc4ccc(Cl)cc4c(=O)n3c2)CC1 | ? | ? | -97.2* | 1.0%
COc1ccc(CCC(=O)N2CCN(c3ccc([N+](=O)[O-])cc3)CC2)cc1OC | 1.6%[46.1 µM] | ? | -67.7* | ?
COc1cccc(-c2cncnc2NCc2cccc(C)c2)c1 | . | . | . | -16.9%
COc1ccc(N2CCN(C(=O)CSc3ccc(C)cc3)CC2)cc1 | 13.6% | 19.9%[14.2 µM] | -4.5 | 6.6%
NNC(=O)c1[nH]c2ccccc2c1-c1ccccc1 | . | . | -95.2* | -19.5%
SMILES | Lassa entry inh | Marburg entry inh | HCMV inh | FMDV inh
COc1ccc(N2C(=O)[C@@H]3C[C@H]2CN3Cc2cccn2-c2ccccn2)cc1Cl | . | . | . | -5.4%
Clc1ccc(-c2csc(N/N=C/c3cccnc3)n2)c(Cl)c1 | 7.31µM* | ? | -63.4* | -8.9%
CCCn1c(=O)c2sccc2n2c(CCCC(=O)Nc3ccccc3F)nnc12 | 25.6%[46.1 µM] | . | ? | -6.6%
Cc1cc(C)c(NC(=O)CS(=O)CC(=O)Nc2ccc(-n3cnnn3)c(C)c2)c(C)c1 (stereo unspecified) | ? | ? | -69.3* | -11.8%
CN1/C(=C\C=C2C(=O)NC(=S)NC2=O)C(C)(C)c2ccccc21 | -22.2%[46.1 µM] | ? | -20.3 | -17.6%
Clc1cccc(N2Cc3cc(-c4ccccc4)ccc3-n3nncc3C2)c1 | . | . | -108.3* | ?
O=C1CCCC=C1C(O)CCOCc1ccccc1 (stereo unspecified) | . | 7.4%[14.2 µM] | . | .
Cc1ccc(S(=O)(=O)N2[C@@H](c3ccc(Cl)cc3)C(C(=O)O)=CC[C@H]2c2ccc(Cl)c(Cl)c2)cc1 | . | . | -64.4* | -24.6%
O=C(CF)NC(NC(=S)Nc1cccc([N+](=O)[O-])c1)C(Cl)(Cl)Cl (stereo unspecified) | -21.2% | -21.6% | -69.8* | -24.3%
CCC(C)C1NC(=O)C2CCCN2C(=O)C(CC(C)C)OC(=O)CCNC(=O)C(C)N(C)C(=O)C(C(C)C)N(C)C1=O (stereo unspecified) | 3.16µM* | 2µM* | -86.8* | -19.8%
COc1ccc(N(C(=O)C(C)C)S(=O)(=O)c2cccc3cccnc23)cc1 | 4.3% | 5.4% | -67.2* | -14.5%
COc1cc(C2c3cc4c(cc3C3OC(=O)C2C3CO)OCO4)cc(OC)c1OC (stereo unspecified) | . | . | -75.7* | -4.7%
COc1ccc(NC(=O)c2c(C(=O)Nc3ccccc3)sc3nc(C)cc(=O)n23)cc1 | -20.7%[46.1 µM] | ? | -19.0 | -10.5%
COc1ccc(CCNC(=O)Cn2cccc2C(=O)c2ccccc2)c(OC)c1 | . | . | -96.2* | 3.9%
COc1ccc(-c2ccc(CCC(=O)O)n2-c2ccc(Cl)cc2C)cc1 | -1.9%[46.1 µM] | ? | 8.2 | -16.3%
O=C(Nc1ccc(C(=O)N2CCCc3ccccc32)cc1)c1cccs1 | -27.1%[46.1 µM] | 11.2µM* | 43.0 | -5.2%
COC(=O)c1cc(O)cc(OC)c1Oc1cc(C)cc(O)c1C(=O)O | . | . | -105.7* | 0.5%
COc1ccccc1C1CN(Cc2ccc(Sc3nncn3C)o2)Cc2ccccc2O1 (stereo unspecified) | . | . | . | -2.5%
CCc1nc(N2CCCC2)c(C#N)c2c1CCCC2 | 17.9% | 12.4% | -80.0* | -8.7%
CC(=O)c1ccc(OCc2cc(C(=O)N3CCCCC3c3cccnc3)no2)cc1 (stereo unspecified) | -15.9% | -25.6% | 5.9 | -4.4%
COCC1CCCCN1C(=O)c1cc(COc2ccc3ncccc3c2)on1 (stereo unspecified) | . | . | -83.6* | ?
CC(=O)N[C@@H](C)C(=O)NCC1Cc2cc(C)cc(-c3cnccn3)c2O1 (stereo partly specified) | . | . | . | -10.1%
COc1ccc(NC(=O)CSc2nnc3ccc(-c4cccnc4)nn23)cc1 | 10.2% | -5.9% | ? | -1.3%
Cc1ccc(/C=C/c2onc(C)c2S(=O)(=O)N2CCC(C(=O)N3CCN(c4cccc(C)c4)C(C)C3)CC2)cc1 (stereo unspecified) | 4.8%[46.1 µM] | . | 4.7 | 0.0%
CN1C(=O)c2ccccc2Sc2ccc(NC(=O)Nc3ccccc3F)cc21 | -20.7%[46.1 µM] | ? | -2.2 | 2.5%
